# In PubChem BioAssay:
# Where “and” joins values, the source holds several entries; their conditions need not be identical. Equal values may be shown once. For part of these data: Potency and affinity values are given separately. Calls of active or inactive are those of the source.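 The calls were made as follows, unless noted: active = thallium flux through the channel raised or lowered by more than 3 SD from vehicle-only wells, actives on both sides; inactive = the rest.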
# Key:
# [1] = modulation of C. elegans fzo-1 (AID 1259413; call rule not given here;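 also: fzo-1 mutant C. elegans worms in liquid wells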); conditions: C. elegans fzo-1 modulator screen, mean read-out; stronger effect = higher value
# [2] = viability rescue of complex I mutant cybrids, primary screen, cell-based, galactose medium, ATP luminescence (AID 1645843;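 active = z-score of at least 1.8 in each of two replicates, scored against plate mean and spread of sample wells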;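 also: positive z means more ATP and so rescue of galactose-driven cybrid death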); conditions: complex I mutant cybrid cells, 72 h, stronger effect = higher value
# F380Y/beta1 = assay: modulators of BK channel variants, profiling panel, selectivity assay, cell-based, U2OS BacMam, thallium flux, beta subunits (AID 1259406); conditions: at 30 µM;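 also: initial slope of Thallos dye fluorescence rise after thallium is added; log ratio against the mean of 0.3% DMSO vehicle wells on the same plate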
# F380Y/beta4 = assay: as above; conditions: at 30 µM
# R275C = assay: as above; conditions: at 30 µM
# R275C/beta1 = assay: as above; conditions: at 30 µM
# R275C/beta2Delta = assay: as above; conditions: at 30 µM
# R275C/beta4 = assay: as above; conditions: at 30 µM
# R275C/Slo1WT/beta2 = assay: as above; conditions: at 30 µM
# [3] = liver-stage malaria parasite growth inhibition, primary screen, cell-based, HepG2, luciferase luminescence, HepG2 viability (AID 624349; in the data active = parasite load remaining mostly below about 12%, no sharp cut-off; inactive = mostly above about 10%;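 also: 100% = mean of DMSO negative control wells on the same plate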); conditions: P. berghei liver stage in HepG2, luciferase luminescence, concentration not given here; parasite load remaining: stronger effect = lower value; viability: measured here: HepG2 viability without parasites
# [4] = Cy5 fluorescence interference with SSB-bound oligo, artefact control for HCV NS3 helicase inhibitor project, biochemical, NIH Clinical Collection, E. coli SSB (AID 743268; call rule not given here)
# [5] = polyglutamine-triggered caspase-3 activation inhibitors, cell-based (AID 1583); conditions: polyglutamine-induced caspase-3 activation, cell assay; stronger effect = higher value;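 tested at 10 µM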
# [6] = suppressors of polyQ aggregation in yeast, 75Q-TubU reporter (AID 1593); conditions: Yeast 75Q polyglutamine aggregation reporter
# [7] = rescue of polyQ-huntingtin neuronal dysfunction in worms, whole organism, C. elegans mechanosensory neurons, N-terminal huntingtin (AID 1599); conditions: touch response, stronger effect = higher value
# [8] = inhibitors of mitochondrial cytochrome c release, biochemical, purified mitochondria (AID 1603); conditions: stronger effect = lower value;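 also: mouse liver mitochondria challenged with calcium chloride; signal normalized to the plate average as 100%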
# [9] = inhibitors of polyQ protein aggregation (AID 1604); conditions: polyglutamine-induced protein aggregation inhibition assay; stronger effect = higher value; tested at 2.5 µM
# [10] = enhancers of glutamate uptake in motor neurons, MN-1 cell line (AID 1612); conditions: MN-1 motor neuron cells, stronger effect = higher value;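 also: tested at 1 µM final; 0% = mean of DMSO vehicle wells on each plate; positive means more glutamate uptake than control and negative means less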
# [11] = suppressors of polyglutamine aggregation in yeast, 75Q-TubH (AID 1616); conditions: S. cerevisiae 75Q-TubH polyglutamine aggregation suppression; stronger effect = higher value
# [12] = hESC survival regulators, cell-based (AID 493140; call rule not given here;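 also: cells exposed to compounds for four days before counting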); conditions: human embryonic stem cell survival screen; stronger effect = higher value
# [13] = tested on: Hepatitis C virus NS3 helicase; assay: HCV NS3 helicase inhibitors, primary screen, biochemical, fluorescence polarization, LOPAC1280 library (AID 687035; in the data active = inhibition above about 37%); conditions: Purified HCV NS3 helicase, Cy5-dT15 ssDNA binding fluorescence polarization; stronger effect = higher value; concentration not given here
compound,measurement,setting,value
CCn1cc(C(=O)O)c(=O)c2cc(F)c(N3CCN(C)CC3)cc21,mean signal,[1],261 (inactive)
same,z-score,[2],0.7 (inactive) and 0.275 (inactive)
same,log fold change Tl+ flux,F380Y/beta1,-0.000461 (inactive)
same,log fold change Tl+ flux,F380Y/beta4,0.0266 (inactive)
same,log fold change Tl+ flux,R275C,-0.0565 (inactive)
same,log fold change Tl+ flux,R275C/beta1,0.0145 (inactive)
same,log fold change Tl+ flux,R275C/beta2Delta,-0.0279 (inactive)
same,log fold change Tl+ flux,R275C/beta4,0.00214 (inactive)
same,log fold change Tl+ flux,R275C/Slo1WT/beta2,0.067 (inactive)
Cc1ncc([N+](=O)[O-])n1CC(C)O (stereo not given),parasite load remaining,[3],136% (inactive) and 103% (inactive) and 36% (inactive)
same,viability,[3],85.3% and 77% and 71%
same,fluorescence ratio,[4],1.05 (inactive)
same,mean signal,[1],281 (inactive)
same,z-score,[2],0.59 (inactive) and 0.27 (inactive)
same,log fold change Tl+ flux,F380Y/beta1,-0.0446 (inactive)
same,log fold change Tl+ flux,F380Y/beta4,0.0424 (inactive)
same,log fold change Tl+ flux,R275C,-0.115 (active)
same,log fold change Tl+ flux,R275C/beta1,0.00616 (inactive)
same,log fold change Tl+ flux,R275C/beta2Delta,-0.0048 (inactive)
same,log fold change Tl+ flux,R275C/beta4,-0.0387 (inactive)
same,log fold change Tl+ flux,R275C/Slo1WT/beta2,0.0129 (inactive)
O=S(=O)(O)CCS,inhibition,[5],-57.1%
same,score,[6],1.3
same,rescue above control,[7],-8.48
same,cytochrome c release ratio,[8],0.92
same,inhibition of aggregation,[9],75%
same,glutamate uptake change,[10],-0.24%
same,aggregation suppression score,[11],1.35
same,parasite load remaining,[3],51.7% (inactive) and 115% (inactive) and 24.6% (inactive)
same,viability,[3],104% and 70.5% and 96.3%
same,fluorescence ratio,[4],0.73 (active)
same,mean signal,[1],248 (inactive)
same,z-score,[2],0.905 (inactive)
same,log fold change Tl+ flux,F380Y/beta1,0.0507 (inactive)
same,log fold change Tl+ flux,F380Y/beta4,0.00454 (inactive)
same,log fold change Tl+ flux,R275C,0.029 (inactive)
same,log fold change Tl+ flux,R275C/beta1,-0.0746 (inactive)
same,log fold change Tl+ flux,R275C/beta2Delta,-0.00238 (inactive)
same,log fold change Tl+ flux,R275C/beta4,0.0195 (inactive)
same,log fold change Tl+ flux,R275C/Slo1WT/beta2,0.0106 (inactive)
Cn1cnc([N+](=O)[O-])c1Sc1ncnc2nc[nH]c12,inhibition,[5],18.4%
same,score,[6],0.86
same,rescue above control,[7],-3.67
same,cytochrome c release ratio,[8],0.54
same,inhibition of aggregation,[9],83.1%
same,glutamate uptake change,[10],-23.5%
same,aggregation suppression score,[11],1.11
same,survival,[12],7.25 (inactive)
same,inhibition,[13],-2% (inactive)
same,fluorescence ratio,[4],1.03 (inactive)
same,mean signal,[1],260 (inactive)
same,z-score,[2],-0.21 (inactive) and -1.11 (inactive)
same,log fold change Tl+ flux,F380Y/beta1,-0.0302 (inactive)
same,log fold change Tl+ flux,F380Y/beta4,-0.00991 (inactive)
same,log fold change Tl+ flux,R275C,-0.0406 (inactive)
same,log fold change Tl+ flux,R275C/beta1,0.0023 (inactive)
same,log fold change Tl+ flux,R275C/beta2Delta,-0.053 (inactive)
same,log fold change Tl+ flux,R275C/beta4,-0.0246 (inactive)
same,log fold change Tl+ flux,R275C/Slo1WT/beta2,0.0598 (inactive)
OCCN1CCN(CCCN2c3ccccc3Sc3ccc(C(F)(F)F)cc32)CC1,inhibition,[5],-7.66%
same,score,[6],1.32
same,rescue above control,[7],0
same,cytochrome c release ratio,[8],2.24
same,inhibition of aggregation,[9],51.3%
same,glutamate uptake change,[10],-9.51%
same,aggregation suppression score,[11],1.51
same,survival,[12],5.33 (inactive)
same,inhibition,[13],-2% (inactive)
same,fluorescence ratio,[4],0.8 (active)
same,mean signal,[1],243 (inactive)
same,z-score,[2],-1.04 (inactive) and -1.87 (inactive) and -0.735 (inactive)
same,log fold change Tl+ flux,F380Y/beta1,0.117 (active)
same,log fold change Tl+ flux,F380Y/beta4,0.354 (active)
same,log fold change Tl+ flux,R275C,-0.11 (inactive)
same,log fold change Tl+ flux,R275C/beta1,0.409 (active)
same,log fold change Tl+ flux,R275C/beta2Delta,0.0662 (inactive)
same,log fold change Tl+ flux,R275C/beta4,0.23 (active)
same,log fold change Tl+ flux,R275C/Slo1WT/beta2,-0.0356 (inactive)
CN1CCCC(n2nc(Cc3ccc(Cl)cc3)c3ccccc3c2=O)CC1 (stereo not given),parasite load remaining,[3],30% (inactive) and 46.4% (inactive) and 19.4% (inactive)
same,viability,[3],75.4% and 180% and 64.4%
same,fluorescence ratio,[4],1.03 (inactive)
same,mean signal,[1],269 (inactive)
same,z-score,[2],-0.51 (inactive)
same,log fold change Tl+ flux,F380Y/beta1,0.109 (active)
same,log fold change Tl+ flux,F380Y/beta4,0.258 (active)
same,log fold change Tl+ flux,R275C,-0.0931 (inactive)
same,log fold change Tl+ flux,R275C/beta1,0.101 (active)
same,log fold change Tl+ flux,R275C/beta2Delta,-0.0285 (inactive)
same,log fold change Tl+ flux,R275C/beta4,0.0595 (inactive)
same,log fold change Tl+ flux,R275C/Slo1WT/beta2,0.0667 (inactive)
CN(C)CCCN1c2ccccc2Sc2ccc(Cl)cc21,inhibition,[5],1.97%
same,score,[6],0.97
same,rescue above control,[7],0
same,cytochrome c release ratio,[8],1.17
same,inhibition of aggregation,[9],35.3%
same,glutamate uptake change,[10],11.9%
same,aggregation suppression score,[11],1.25
same,survival,[12],3.17 (inactive)
same,inhibition,[13],-2% (inactive)
same,fluorescence ratio,[4],1.03 (inactive)
same,mean signal,[1],252 (inactive)
same,z-score,[2],-1.52 (inactive) and -1.29 (inactive) and -1.43 (inactive)
same,log fold change Tl+ flux,F380Y/beta1,-0.176 (active)
same,log fold change Tl+ flux,F380Y/beta4,0.171 (active)
same,log fold change Tl+ flux,R275C,-0.0248 (inactive)
same,log fold change Tl+ flux,R275C/beta1,0.272 (active)
same,log fold change Tl+ flux,R275C/beta2Delta,0.103 (active)
same,log fold change Tl+ flux,R275C/beta4,0.154 (active)
same,log fold change Tl+ flux,R275C/Slo1WT/beta2,-0.0668 (inactive)
CCCNC(=O)NS(=O)(=O)c1ccc(Cl)cc1,inhibition,[5],10.9%
same,score,[6],1.66
same,rescue above control,[7],-4.58
same,cytochrome c release ratio,[8],1.77
same,inhibition of aggregation,[9],91%
same,glutamate uptake change,[10],-12.9%
same,aggregation suppression score,[11],1.38
same,survival,[12],13.6 (inactive)
same,inhibition,[13],-1% (inactive)
same,fluorescence ratio,[4],0.93 (inactive)
same,mean signal,[1],243 (inactive)
same,z-score,[2],0.8 (inactive) and 0.135 (inactive)
same,log fold change Tl+ flux,F380Y/beta1,0.0557 (inactive)
same,log fold change Tl+ flux,F380Y/beta4,0.0279 (inactive)
same,log fold change Tl+ flux,R275C,0.0359 (inactive)
same,log fold change Tl+ flux,R275C/beta1,0.0476 (inactive)
same,log fold change Tl+ flux,R275C/beta2Delta,0.0638 (inactive)
same,log fold change Tl+ flux,R275C/beta4,0.017 (inactive)
same,log fold change Tl+ flux,R275C/Slo1WT/beta2,-0.0244 (inactive)
c1ccc2c(c1)CCCC2C1=NCCN1 (stereo not given),inhibition,[5],-4.42%
same,score,[6],1.43
same,rescue above control,[7],7.66
same,cytochrome c release ratio,[8],0.63
same,inhibition of aggregation,[9],56.8%
same,glutamate uptake change,[10],6.14%
same,aggregation suppression score,[11],1.06
same,survival,[12],6 (inactive)
same,inhibition,[13],-3% (inactive)
same,fluorescence ratio,[4],0.97 (inactive)
same,mean signal,[1],221 (inactive)
same,z-score,[2],0.18 (inactive) and 0.17 (inactive)
same,log fold change Tl+ flux,F380Y/beta1,0.041 (inactive)
same,log fold change Tl+ flux,F380Y/beta4,0.00535 (inactive)
same,log fold change Tl+ flux,R275C,-0.00319 (inactive)
same,log fold change Tl+ flux,R275C/beta1,-0.00185 (inactive)
same,log fold change Tl+ flux,R275C/beta2Delta,-0.0361 (inactive)
same,log fold change Tl+ flux,R275C/beta4,0.0129 (inactive)
same,log fold change Tl+ flux,R275C/Slo1WT/beta2,0.0141 (inactive)
CN(C)CCCN1c2ccccc2CCc2ccccc21,inhibition,[5],-29.3%
same,score,[6],1.28
same,rescue above control,[7],5.01
same,cytochrome c release ratio,[8],1.3
same,inhibition of aggregation,[9],41%
same,glutamate uptake change,[10],5.43%
same,aggregation suppression score,[11],1.2
same,survival,[12],8.08 (inactive)
same,inhibition,[13],-7% (inactive)
same,mean signal,[1],235 (inactive)
same,z-score,[2],-0.9 (inactive) and -0.525 (inactive) and -0.59 (inactive)
same,log fold change Tl+ flux,F380Y/beta1,0.0217 (inactive)
same,log fold change Tl+ flux,F380Y/beta4,0.133 (active)
same,log fold change Tl+ flux,R275C,0.0455 (inactive)
same,log fold change Tl+ flux,R275C/beta1,0.104 (inactive)
same,log fold change Tl+ flux,R275C/beta2Delta,0.158 (active)
same,log fold change Tl+ flux,R275C/beta4,0.109 (inactive)
same,log fold change Tl+ flux,R275C/Slo1WT/beta2,0.0178 (inactive)
